The values below come from PubChem BioAssay AID463212 (Sanford-Burnham Center for Chemical Genomics, 2010).

The whole screen tested about 330,000 compounds, of which about 4,400 (1.3%) were called active. This is one part of a sample in which actives are shown more often than they occur.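 How the source made its calls: active means growth inhibition of the mutant yeast at or above 50%; inactive means the rest.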

A short description of the assay: growth inhibitors of tim23-1 mutant yeast, primary screen, luminescence, uHTS (AID 463212).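 Further: temperature-sensitive mutant grown at 25 °C; plate controls were DMSO-treated mutant yeast for no effect and medium wells lacking yeast for full effect.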 The settings on record: S. cerevisiae tim23-1 growth, BacTiter-Glo luminescence, 24 h; at 20 µM; hits give high values.
With `[O-][n+]1c2c(nn1-c1ccc(Cl)c(Cl)c1)-c1nonc1CC2`, the inhibition was 4.72% (inactive).
For the compound `Cc1cc(NC(=O)c2ccc(F)cc2)ccc1NC(=O)c1ccco1`, the inhibition is 13.5% (inactive).
For `O=C(COC(=O)/C(=C/c1cccs1)c1cccs1)NCc1ccccc1Cl`, the inhibition is 24% (inactive).
On to `CC(C(=O)Nc1ccccc1-c1ccccc1)N1CCOCC1` (stereo unspecified), for which the inhibition was 7.67% (inactive).
Turning to `O=C1C(C=NCC2CCCO2)=C(O)c2ccccc21` (stereo unspecified), the inhibition is 6.49% (inactive).
Take `COCCOC(=O)C1=C(C)N=c2s/c(=C\c3cccs3)c(=O)n2C1c1cccs1` (stereo unspecified): the inhibition is -11.4% (inactive).
Consider `O=S(=O)(c1ccc(SCc2ccc(Br)cc2)nc1)N1CCOCC1`, for which the inhibition is 6.55% (inactive).
As to `CCOc1ccc(CC(=O)NCCS(=O)(=O)N2CCN(c3ccccc3)CC2)cc1`, the inhibition was -7.53% (inactive).
For the compound `Cc1ccc(C2=C/C(=C\c3cccnc3)C(=O)O2)cc1`, the inhibition is 33.4% (inactive).
For the compound `CCOC(=O)N1CCN(C(=O)c2ccc3nc4cc(Cl)ccc4c(=O)n3c2)CC1`, the inhibition was 10.4% (inactive).
For the compound `COc1ccc(C/C(N)=N/OC(=O)c2ccco2)cc1OC`, the inhibition is 2.63% (inactive).
In the case of `NC(=O)c1oc2ccccc2c1NC(=O)CS(=O)(=O)c1ccccc1`, the inhibition was 6.4% (inactive).
For the compound `Cc1cc(C(=O)CCl)c(C)n1CC1COc2ccccc2O1` (stereo unspecified), the inhibition was 34.4% (inactive).
For the compound `COc1ccc(CS(=O)/C(Cl)=C(/Cl)C(=O)Nc2ccc(OC)nc2)cc1` (stereo unspecified), the inhibition was 85.7% (active).
Next, `C/C(=N/NC(=O)CN1CCN(S(=O)(=O)c2ccc(Br)cc2)CC1)c1ccncc1`: 4.89% (inactive); `CC1=NN(C(N)=S)C(=O)C1N=Nc1cc(Cl)ccc1Cl` (stereo unspecified): 36.9% (inactive).
Regarding `O=C(CC(O)(C(F)(F)F)C(F)(F)F)Nc1ccc(Cl)c(Cl)c1`, the inhibition is 90.6% (active).
Next, `Cc1ccc(OCCCCN2CCCCC2)c(Br)c1`: 16.7% (inactive).
As for `COc1ccc(C(=O)CC(=O)c2ccc(C)cc2)c(O)c1`, the inhibition is 29.8% (inactive).
Next, `CCn1c(SCc2cccc(C(=O)O)c2)nnc1-c1ccc(Cl)cc1`: 10.3% (inactive); `COc1ccc(/C(N)=N/OC(=O)CCCc2ccccc2)cc1`: 71.1% (active).
On to `Clc1ccc(Nc2ccc3ccccc3n2)cc1`, for which the inhibition is 84.8% (active).
Consider `CCOc1ccccc1/C=c1\sc2nc(-c3ccco3)nn2c1=O`, for which the inhibition is 52.2% (active).
`Cc1ccc2cc3cc(C(=O)N4CCCCCC4)oc3nc2c1`: the inhibition was 53.8% (active).
`COc1cccc(CNC(=O)C2CCCN(S(=O)(=O)N3CC(C)CC(C)C3)C2)c1` (stereo unspecified): the inhibition is 27.8% (inactive).
On to `CCN(CC)S(=O)(=O)c1ccc(CNC(=O)CN2C(=O)NC3(CCc4ccccc43)C2=O)cc1` (stereo unspecified), for which the inhibition is 9.27% (inactive).
With `Clc1ncn(CCOc2ccccc2)c1Cl`, the inhibition is -4.79% (inactive).
Next, `O=C(O)c1ccc(/C=N/NC(=S)NCc2ccccc2)cc1`: -1.86% (inactive); `COc1ccc(/C(N)=N/OC(=O)Oc2ccccc2)cc1`: 14.8% (inactive).
`Cc1cc(C)nc(S/C=C/C(=O)c2ccccc2)n1`: the inhibition was 83.3% (active).
Turning to `COc1ccc(C(=O)CCC(=O)Nc2ccc(Cl)cc2)cc1`, the inhibition is 12.1% (inactive).
Consider `COc1cccc(C(=O)Nc2nc3ccc(S(C)(=O)=O)cc3s2)c1`, for which the inhibition was 23.6% (inactive).
`C=C(C)C(=O)O[C@H]1C/C(C)=C\C(=O)/C=C(\C)[C@H](O)[C@@H]2OC(=O)C(=C)[C@@H]21`: the inhibition is 4.97% (inactive).
In the case of `CCOc1cc(-c2nc3cc(C)ccn3c2NCC2CCCO2)ccc1O` (stereo unspecified), the inhibition was 18.9% (inactive).
Next, `CCN(CC)C(=O)N1CCN(C(=O)c2ccc(C)cn2)CC1`: 8.95% (inactive); `CCc1ccc2c(c1)C1(NN=C(c3ccccc3)S1)C(=O)N2` (stereo unspecified): 52.6% (active).
Consider `CCOc1ccc(S(=O)(=O)NCCCn2ccnc2)cc1NC(C)=O`, for which the inhibition was -2.51% (inactive).
Next, `O=C1C(=O)N(CCCO)C(c2ccccc2)/C1=C(\O)c1ccc(Br)cc1` (stereo unspecified): 6.61% (inactive); `CSc1nccc(NC(=O)c2ccc(C(C)(C)C)cc2)n1`: 42.9% (inactive); `O=C1Cc2ccccc2Sc2ccc(Cl)cc21`: 28.6% (inactive).
With `CCNC(=O)NC(=O)C(C)OC(=O)c1cc(S(=O)(=O)N2CCCCCC2)ccc1OC` (stereo unspecified), the inhibition is 19.4% (inactive).
As to `O=C(COC(=O)c1ccccc1)c1ccc2c(c1)OCCO2`, the inhibition is 16.5% (inactive).
`COC(=O)c1c(NC(=O)C2CC(C)=C(C)CC2C(=O)O)sc2c1CCCCC2` (stereo unspecified): the inhibition was 27.7% (inactive).
With `CC1=NOC(=O)/C1=C\c1ccccc1`, the inhibition was 16.8% (inactive).
With `O=C(CNC(=O)c1ccc(Cl)cc1Cl)NCC(=O)Nc1ccccc1N1CCOCC1`, the inhibition is 3.5% (inactive).
As to `O=C(NNC(=S)NC1CCCCC1)c1ccccc1Cl`, the inhibition was 5.3% (inactive).
The result for `CN1CCN(C(=O)c2ccc(-c3ccc(Br)cc3)o2)CC1` reads 4.87% (inactive); that for `COCCCNC(=O)C1CCN(c2ccc(N3CCOCC3)nn2)CC1`, 16.9% (inactive); that for `COc1ccc(C(C(=O)NCC2CCCO2)N(C(=O)Cn2nnc3ccccc32)c2ccc(NC(C)=O)cc2)cc1OC` (stereo unspecified), 15.6% (inactive).
Take `CCOc1ccc(C(C)NC(=O)CN2C(=O)NC3(CCCCC3)C2=O)cc1OCC` (stereo unspecified): the inhibition was 7.68% (inactive).
For the compound `CC(C)(C)OC(=O)CNC(=O)c1[nH]cnc1C(=O)N[C@@H](CCCCN)C(=O)OC(C)(C)C`, the inhibition was -2.18% (inactive).
With `COc1cc([N+](=O)[O-])ccc1NC(=O)COC(=O)CCOc1ccc(C)cc1`, the inhibition is 73.7% (active).
The result for `Cc1ccc(-n2c(SCC(=O)N/N=C/C=C/c3ccccc3[N+](=O)[O-])nc3ccccc3c2=O)cc1` reads 12.1% (inactive); that for `CCc1ccc(NC(=O)Cn2nc(C)c([N+](=O)[O-])c2C)cc1`, 25.5% (inactive).
Turning to `N/C(=N\OC(=O)Nc1ccc(Cl)c(Cl)c1)c1ncc(C(F)(F)F)cc1Cl`, the inhibition is 73.9% (active).
Consider `COC(=O)c1cc2occc2n1Cc1nc(-c2ccccc2C)oc1C`, for which the inhibition was 4.08% (inactive).
Regarding `CC(=O)Nc1cccc(Nc2nc(-c3cccs3)nc3ccccc23)c1`, the inhibition is 39.4% (inactive).
Turning to `COc1ccc(-n2c(SCC(=O)Nc3ccc4c(c3)OCO4)nnc2C(C)N2CCCCC2)cc1` (stereo unspecified), the inhibition is 0.001% (inactive).
For `CC1(C)C2CCC1(C)C(OC(=O)c1ccc(O)cc1)C2` (stereo unspecified), the inhibition is 70% (active).
Consider `COc1ccc2c(c1)cc1n2CCN=C1NN`, for which the inhibition was 45.5% (inactive).
As for `CN=C(c1ccccc1)c1c(C)cccc1C`, the inhibition is 3.2% (inactive).
As to `Cc1ccc(CNC(=O)Cn2cnc(S(=O)(=O)N3CCCCC3)c2)o1`, the inhibition was -6.13% (inactive).
Take `CCOc1ccc(C(=O)CCC(=O)Nc2ccncc2)cc1`: the inhibition was 11.8% (inactive).
As to `Cc1cc2ncn(CCCCOc3ccccc3)c2cc1C`, the inhibition was 51.5% (active).
For `Cc1ccc(NC(=S)N2CCN(c3ncccn3)CC2)cc1C`, the inhibition was 19% (inactive).
Take `CC(=O)C1=C(O)C(=O)N(c2cccnc2)C1c1ccc([N+](=O)[O-])cc1` (stereo unspecified): the inhibition was 4.69% (inactive).
For the compound `N#C/C(=C\c1ccccc1C(F)(F)F)C(=O)Nc1ccccc1F`, the inhibition is 71.2% (active).
`CCOc1ccc(CCNC(=O)CCc2nnc3ccc(N4CCCC4)nn23)cc1OCC`: the inhibition was 10.2% (inactive).
On to `COc1cccc(Oc2ccc(N)cc2)c1`, for which the inhibition is 8.39% (inactive).
For `CC(C)S(=O)(=O)c1csc(NC(=O)Nc2ccc(Cl)cc2)c1Cl`, the inhibition is 22.2% (inactive).
Consider `COc1ccc(C2NC(=O)c3ccccc3N2)cc1` (stereo unspecified), for which the inhibition is 16.7% (inactive).
Next, `Cn1nc(C(F)(F)F)c2cc(NC(=O)OCC(C)(C)C)sc21`: 50.2% (active); `CC1CCC2(CC1)NC(=O)N(Cc1nnc(-c3cccs3)o1)C2=O` (stereo unspecified): 8.03% (inactive); `c1ccc(-c2nnc(N3CCOCC3)c3ccccc23)cc1`: -18.2% (inactive).
Take `Oc1ccc(-c2nnc(Nc3ccccc3)c3ccccc23)cc1`: the inhibition was -5.13% (inactive).
As to `COc1cc(OC)c2c(-c3cccc(-c4cccc(N)c4)c3)cc(=O)oc2c1`, the inhibition is 35.7% (inactive).
For the compound `COC(C[C@H](O)CC(=O)[C@@H](C)OCc1ccccc1)OC`, the inhibition was 8.93% (inactive).
As for `Fc1ccc(-c2ccc(NCCN3CCOCC3)nn2)cc1`, the inhibition was -3.29% (inactive).
`CN(CC(=O)Nc1ccccc1C(F)(F)F)C(=O)Cc1ccccc1F`: the inhibition is 14.9% (inactive).
`Nc1nnnn1CC(=O)N/N=C/c1ccc(-c2cccc(Cl)c2)o1`: the inhibition was 1.59% (inactive).
Turning to `Cc1occc1C(=O)N/N=C/c1ccc(-c2cccc([N+](=O)[O-])c2)o1`, the inhibition is 26% (inactive).
As to `O=C(Nc1cc(-c2ccccc2)nn1-c1ccccc1F)c1ccc([N+](=O)[O-])cc1`, the inhibition was 18.1% (inactive).
As to `Cc1cc(C(=O)COc2ccccc2[N+](=O)[O-])c(C)n1-c1cccc(S(=O)(=O)N2CCOCC2)c1`, the inhibition was 7.4% (inactive).
`CC1CN(C(=O)c2cc(COc3c(F)cccc3F)on2)CCN1C` (stereo unspecified): the inhibition is 8.91% (inactive).
Regarding `O=C(N[C@H]1C/C=C\C(c2ccc(F)cc2)N(Cc2ccccc2)C(=O)C1)OCC1c2ccccc2-c2ccccc21` (stereo partly specified), the inhibition is 38.6% (inactive).
For `COc1cc(/C=C2/C(=O)ON=C2C)ccc1OCc1ccccc1F`, the inhibition is 66.9% (active).
Turning to `O=C(Nc1cccc(-c2nc3ncccc3o2)c1)c1ccco1`, the inhibition was 4.7% (inactive).
As for `Cc1ccc(N=Cc2c(O)n(-c3nccs3)c(=O)c3ccccc23)c(C)c1`, the inhibition is -3.15% (inactive).
Regarding `Cc1cccc(-c2nc3ccc(C(=O)NCCN4CCN(C)CC4)cc3nc2-c2cccc(C)c2)c1`, the inhibition is 25.1% (inactive).
The result for `O=[N+]([O-])c1ccc(N=Cc2c(O)ccc3ccccc23)cc1` reads 55.5% (active); that for `Cn1nc(C(F)(F)F)cc1C(=O)O`, -3.37% (inactive).
In the case of `O=C(c1ccncc1)N1CCN(S(=O)(=O)c2cccc([N+](=O)[O-])c2)CC1`, the inhibition was 3.41% (inactive).
Turning to `CC1CCN(C2=NC(=O)/C(=C/c3ccc(O)cc3)S2)CC1`, the inhibition was 31.9% (inactive).
In the case of `Cc1oc2c(c1C(=O)N1CCOCC1)C(=O)c1ccccc1C2=O`, the inhibition is 69% (active).
On to `COC(=O)c1ccc(CNC(=O)c2ccc(S(=O)(=O)N3CCCCCC3)cc2)cc1`, for which the inhibition is 15.9% (inactive).
In the case of `Fc1ccccc1/C=C1\CCCC2=C1Nc1ncnn1C2c1ccccc1F` (stereo unspecified), the inhibition was 34% (inactive).

A word on the inhibition: it is the relative decrease from the control value, in per cent.
